Assay outcomes as filed in PubChem.
aSyn 5UTR act – Activators via SNCA 5'UTR binding, MLPCN; alpha-synuclein 5'UTR reporter, activators screen; AID 1814; 7.1% of 300,000 active; activity score, % (tested at 7.5 µM), hits read low; in the data active means activity score below about -60%
* = called active by the depositor. Only a sample is shown.

SMILES	aSyn 5UTR act
CCOC(=O)C1(Cc2cccc(OC)c2)CCCN(C(=O)c2cc(CC(C)C)[nH]n2)C1 (stereo not drawn)	-118*
O=c1oc2ccccc2nc1/C=C(O)/C=C/c1ccc(F)cc1	-88*
Cc1nn(-c2ccccc2)c(C)c1CCC(=O)O	-107*
O=C(COc1ncnc2ccccc12)c1ccc(Cl)cc1	-204*
COc1cc(C)ccc1OCCCOc1ccccc1Br	-149*
Cc1ccc(-c2csc(/C(C#N)=C(\O)CCl)n2)cc1	-96*
CC(=O)Nc1ccc2nc(NC(=O)c3ccco3)sc2c1	-96*
O=C(/C=C/c1ccccc1Cl)c1ccc[nH]1	-343*
Cc1nc(-c2ccc3c(c2)OCCO3)cs1	-122*
COc1ccc(-c2c(C)c3ccc(O)cc3oc2=O)cc1	-97*
COc1ccc(NC(=O)NCCC2=CCCCC2)cc1	-131*
COCCc1nc2ccc(C(=O)N(C)Cc3cccc(-n4cccn4)c3)cc2o1	-75*
COc1ccc(N=C2NC(=O)/C(=C/c3ccco3)S2)cc1	-127*
O=C(CN1CCCCC1)Nc1nnc(-c2ccccc2)s1	-77*
O=C(Nc1ccccc1O)c1cc2cc(Br)ccc2oc1=O	-124*
Cc1ccc(NC(=O)CSc2nccn2C)cc1F	-62*
O=C(C[n+]1cn(C(F)F)c2ccccc21)c1ccc(OC(F)F)cc1	-129*
Cc1cccc(NC(=O)c2ccccc2OCC(=O)c2ccc(F)cc2)c1	30
CC[C@@H](C)[C@H](CNC)NC[C@@H](Cc1cccc2ccccc12)NCCc1cccc(C(F)(F)F)c1	125
S=C(NCc1ccccn1)Nc1ccc(Cl)cc1Cl	-130*
COc1ccc2c(c1)C(=O)CC(c1ccc3c(c1)OCCO3)O2 (stereo not drawn)	-272*
CCSc1n[nH]c(=S)s1	-89*
COc1cc(/C=C/c2nc3ccccc3c(=O)[nH]2)cc(OC)c1OC	-84*
C/C(=N\OC(=O)c1ccccc1)c1cc(-c2ccc(Cl)cc2)no1	-152*
Cc1cccc(NC(=O)c2cc(-c3cc(C)c(C)cc3O)n[nH]2)c1	-234*
SMILES	aSyn 5UTR act
CC1CCc2c(C(=O)Nc3ccccn3)csc2C1 (stereo not drawn)	-116*
Cc1cc(C)nc(Nc2nc(=O)c3ccccc3s2)n1	-134*
COc1ccc(-c2nc(C#N)c(NCc3ccco3)o2)cc1	-182*
CCOc1ccc(C(Nc2cccnc2)c2cc(Cl)c3cccnc3c2O)cc1 (stereo not drawn)	67
Cc1c(C(=O)NC2CCOC2)oc2c(F)cccc12 (stereo not drawn)	-148*
Cc1ccc2nc(-c3ccc(N4C(=NC(=O)CCC(=O)O)SC5CS(=O)(=O)CC54)cc3)sc2c1 (stereo not drawn)	-92*
CC(/C=C/c1ccco1)=N\NC(=O)CNc1ccc2ccccc2c1	-70*
COc1ccc(Cn2c(SCC#N)nc3ccc(N4CCOCC4)cc3c2=O)cc1	-88*
Cc1ccc(-n2ncc3c(NNC(=O)c4ccco4)ncnc32)cc1Cl	-166*
Cc1cc(/C=C(\C#N)C(=O)NC2CCCCCC2)c(C)n1C	-74*
CCOC(=O)C1(Cc2cccc(OC)c2)CCCN(C(=O)c2cc(C)[nH]n2)C1 (stereo not drawn)	-130*
Cc1ccc(Nc2nc(/N=C/N(C)C)n[nH]2)cc1C	-79*
O=C(/C=C/c1ccc(Cl)cc1Cl)N1CCc2ccccc21	-192*
CCc1ccc(OCC(=O)Nc2ncn[nH]2)cc1	-87*
CCc1ccc(C(=O)COC(=O)c2n[nH]c3ccccc23)cc1	-129*
COc1ccccc1/C=C/C(=O)Nc1cccnc1	-76*
COc1ccc2nc(NC(=O)CSCC(=O)Nc3cc(C)on3)sc2c1	-101*
COc1ccc2nc(/N=C/c3c(C)[nH]n(-c4ccc(C)cc4)c3=O)sc2c1	-73*
COc1ccc(-n2c(SCC(=O)Nc3ccc(Br)cc3)nc(O)cc2=O)cc1	-119*
O=C(Cn1cnc2ccccc2c1=O)c1ccccc1	-80*
O=C(NCCc1c[nH]c2ccccc12)C(=O)Nc1ccccc1	-65*
COc1ccc(-c2cc3ccccc3oc2=O)cc1NC(=O)c1ccc(Br)o1	-94*
CN(C)C=Nc1ccc2nc3c(cc2c1)[nH]c1ccccc13	-233*
COc1ccc2nc(N3CCC(C)CC3)c(C#N)cc2c1	-175*
CN(C)C(=O)CCCc1nc(-c2ccc(Cl)cc2)no1	-111*
SMILES	aSyn 5UTR act
N=c1oc2cc(O)ccc2cc1C(=O)Nc1nc2ccccc2s1	-188*
O=C(Nc1ccc2nc3n(c(=O)c2c1)CCCCC3)c1ccccc1[N+](=O)[O-]	-87*
Fc1cccc(F)c1/C=N/Nc1ccccn1	-230*
O=[N+]([O-])c1cccc(-c2cnc3ccccc3n2)c1	-93*
CC(C#Cc1ccc2c(c1)COc1c3ccccc3nn1-2)OC(C)(C)C (stereo not drawn)	-114*
COc1ccccc1NC(=O)COc1ccccc1	-91*
CN(C)c1ccc(C(=O)N=c2sccn2C)cc1[N+](=O)[O-]	-117*
O=C(CSc1nnc(-c2ccc(O)cc2)o1)Nc1ccccc1	-100*
[O-][n+]1onc2c1CCc1c-2nn(-c2ccccc2Cl)[n+]1[O-]	-155*
COc1ccc(OCc2cc(C(=O)N3CCCCCC3)no2)c(Cl)c1	-90*
CCOC(=O)C1(CCOc2ccccc2)CCN(Cc2ccc(O)c(Cl)c2)CC1	108
CC1=CC(=C2C(=O)c3ccccc3C2=O)C=C(C)N1C	-132*
Cc1ccc(-c2nc(NCc3cccnc3)c3ccccc3n2)cc1	-78*
O=C(CCl)Nc1ccc(N2CCCCCC2)cc1	-72*
CC(=O)Nc1cccc(N/C=C(\C=O)c2nc3ccccc3o2)c1	-102*
CCN(CC)C(=O)CSc1nc(N)c2c3c(sc2n1)CC(C)CC3 (stereo not drawn)	-85*
COc1ccccc1NC(=O)COc1ccc(C(F)(F)F)cc1[N+](=O)[O-]	-73*
Cc1ccc(/C=C/c2nc3ccccc3c(=O)[nH]2)cc1	68
COc1ccc(-n2c(C)cc(/C=C3\SC(=O)NC3=O)c2C)cc1	-146*
c1ccc(OCc2nnc(-c3ccccc3)o2)cc1	-129*
CCOc1ccccc1C1CC(=O)Nc2cc3c(cc21)OCO3 (stereo not drawn)	66
CCN1CCN(c2ccc(NC(=O)c3cccc(F)c3)cc2Cl)CC1	-82*
Cc1ccccc1C(=O)Nc1nnc(SC(C)C)s1	-97*
NC(=O)c1ccsc1NC(=O)COc1ccccc1	-136*
COc1ccc(Nc2oc(COc3ccc(OC)cc3)nc2C#N)cc1	78
SMILES	aSyn 5UTR act
CC(=O)c1sc(NC(=O)c2ccccc2F)nc1-c1ccccc1	-124*
O=C(CSCc1ccc(F)cc1)Nc1ccc(F)cc1	-76*
Cn1c(O)c(N=NC(=O)c2ccco2)c2ccccc21	-80*
O=C(Nc1ccc(N2CCCC2)cc1)c1cc(Cl)ccc1Cl	-241*
O=C(N/N=C/c1ccc(O)c2ncccc12)c1cccc(Br)c1	67
Cc1ccc(NC(=O)c2ccco2)c([N+](=O)[O-])c1	-197*
COc1ccc2nc(SCC(=O)Nc3ccc4sc(C)nc4c3)c(C#N)cc2c1	-148*
CCOC(=O)CC(=O)CSc1nc2c(cc1C#N)CCCCC2	-138*
O=C(Nc1nc2ccc(Cl)cc2s1)C1CC1	-150*
